Laboratory results as given in PubChem BioAssay.
Calls of active or inactive are those of the source.

What was measured:
[1] = compound effects on differentiated 3T3-L1 adipocyte viability – cell-based, 3T3-L1 adipocytes, calcein-AM fluorescence, 48 h, basal, profiling panel (AID 1163); conditions: 3T3-L1 adipocytes viability, higher = more signal
[2] = compound effects on hepatocellular carcinoma cell viability – HepG2, calcein-AM fluorescence, 48 h, basal, profiling panel (AID 1164); conditions: higher = more signal
[3] = compound effects on multiple myeloma cell viability – MM1S, calcein-AM fluorescence, 48 h, basal, profiling panel (AID 1165); conditions: higher = more signal
[4] = calcein-AM signal in unstimulated myeloma cells – cell-based, calcein-AM fluorescence, 48 h, PK04 Diversity Set, profiling panel (AID 1166); conditions: RPMI8226 myeloma viability, higher = more signal;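 also: cells grown under basal conditions without added stimulus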
[5] = JC-1 mitochondrial signal, unstimulated HepG2 cells – cell-based, JC-1 fluorescence, 24 h, 100 nL compound, profiling panel (AID 1167); conditions: HepG2 mitochondrial potential, higher = more signal
[6] = JC-1 mitochondrial signal, unstimulated adipocytes – cell-based, JC-1 fluorescence, 3T3-L1 adipocytes, 24 h, 100 nL compound, profiling panel (AID 1168); conditions: JC-1 mitochondrial fluorescence, higher = more signal, called active from +8 up or from −8 down
[7] = JC-1 mitochondrial signal, unstimulated myeloma cells – cell-based, JC-1 fluorescence, RPMI8226, 24 h, 100 nL compound, profiling panel (AID 1169); conditions: JC-1 mitochondrial potential fluorescence, higher = more signal
[8] = JC-1 mitochondrial signal, unstimulated MM1S myeloma – cell-based, JC-1 fluorescence, 24 h, 100 nL compound, profiling panel (AID 1170); conditions: MM1S mitochondrial potential, higher = more signal
[9] = resazurin metabolic signal in A549 cells – cell-based, resazurin fluorescence, 24 h, PK04 Diversity Set, profiling panel (AID 1171); conditions: A549 viability, higher = more signal, called active from +8 up or from −8 down
[10] = resazurin metabolic signal in HepG2 cells – cell-based, resazurin fluorescence, 24 h, PK04 Diversity Set, profiling panel (AID 1172); conditions: HepG2 viability, higher = more signal
[11] = budding yeast growth changes without added modifier – OD600, strain BY4716, 24 h, basal condition, primary screen (AID 1173); conditions: S. cerevisiae BY4716 growth, OD600, 24 h; higher = more signal, called active from +8 up or from −8 down
[12] = viability profiling in MM1S myeloma cells – cell-based, resazurin fluorescence, basal, 24 h, PK04 Diversity Set, profiling panel (AID 1174); conditions: higher = more signal, called active from +8 up or from −8 down
[13] = molecular target: Dihydroorotate dehydrogenase (quinone), mitochondrial (Plasmodium falciparum (isolate 3D7)) (UniProt Q08210); assay: inhibition of P. falciparum DHODH – biochemical, C-terminal His tag, absorbance 600 nm, primary screen (AID 1175); conditions: PfDHODH enzyme, DCIP absorbance 600 nm; higher = more signal, called active from +8 up or from −8 down;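 also: recombinant parasite enzyme with a five histidine tag at its C terminus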
Dihydroorotate dehydrogenase (quinone), mitochondrial (Plasmodium falciparum (isolate 3D7)), sequence (Q08210 whole entry, looked up): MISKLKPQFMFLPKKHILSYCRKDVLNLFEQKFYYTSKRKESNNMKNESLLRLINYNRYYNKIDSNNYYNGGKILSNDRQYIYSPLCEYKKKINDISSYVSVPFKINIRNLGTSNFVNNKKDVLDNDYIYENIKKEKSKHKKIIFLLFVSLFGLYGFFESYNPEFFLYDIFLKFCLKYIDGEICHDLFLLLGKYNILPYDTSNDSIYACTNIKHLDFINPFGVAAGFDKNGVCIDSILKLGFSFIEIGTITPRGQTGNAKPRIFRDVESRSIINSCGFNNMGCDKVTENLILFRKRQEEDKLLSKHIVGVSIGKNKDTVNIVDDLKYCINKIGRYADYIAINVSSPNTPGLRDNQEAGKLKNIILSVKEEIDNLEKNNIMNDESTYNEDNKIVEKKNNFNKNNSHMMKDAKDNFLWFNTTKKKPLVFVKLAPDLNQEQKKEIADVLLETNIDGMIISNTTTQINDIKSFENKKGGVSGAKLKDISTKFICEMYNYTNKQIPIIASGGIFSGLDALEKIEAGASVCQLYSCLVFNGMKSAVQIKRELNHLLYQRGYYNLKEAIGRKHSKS

[14] = growth modulation of vineyard yeast isolate – strain RM11-1a, OD600, basal, 24 h, primary screen (AID 1177);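 also: cultures grown under basal conditions with no added stressor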; conditions: S. cerevisiae RM11-1a growth, OD600, 24 h; higher = more signal, called active from +8 up or from −8 down
[15] = growth of efflux-deficient E. coli DRC39 – strain DRC39, OD650, 24 h, E. coli filamentation inducers, primary screen (AID 1178);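 also: growth measured as culture turbidity by optical density at 650 nm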; conditions: E. coli DRC39 acrAB, higher = more signal, called active from +8 up or from −8 down
[16] = growth of efflux-deficient E. coli DRC39 – strain DRC39, OD650, 48 h, E. coli filamentation inducers, primary screen (AID 1179);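 also: screen aims at cell division blockers that make cells filament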; conditions: E. coli DRC39 delta-acrAB growth, higher = more signal, called active from +8 up or from −8 down
[17] = viability profiling in RPMI8226 myeloma cells – cell-based, resazurin fluorescence, basal, 24 h, PK04 Diversity Set, profiling panel (AID 1180); conditions: higher = more signal;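 also: RPMI8826 multiple myeloma cell line at 5000 cells per well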
[18] = molecular target: E3 ubiquitin-protein ligase XIAP (Homo sapiens) (UniProt P98170); assay: small molecules binding XIAP protein – biophysical, small-molecule microarray, fluorescence 635 nm, primary screen (AID 1181); conditions: higher = more signal;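 also: score merges 667 nm emission and signal to noise over triplicate slides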
E3 ubiquitin-protein ligase XIAP (Homo sapiens), sequence (P98170 whole entry, looked up, the tested form may be a part): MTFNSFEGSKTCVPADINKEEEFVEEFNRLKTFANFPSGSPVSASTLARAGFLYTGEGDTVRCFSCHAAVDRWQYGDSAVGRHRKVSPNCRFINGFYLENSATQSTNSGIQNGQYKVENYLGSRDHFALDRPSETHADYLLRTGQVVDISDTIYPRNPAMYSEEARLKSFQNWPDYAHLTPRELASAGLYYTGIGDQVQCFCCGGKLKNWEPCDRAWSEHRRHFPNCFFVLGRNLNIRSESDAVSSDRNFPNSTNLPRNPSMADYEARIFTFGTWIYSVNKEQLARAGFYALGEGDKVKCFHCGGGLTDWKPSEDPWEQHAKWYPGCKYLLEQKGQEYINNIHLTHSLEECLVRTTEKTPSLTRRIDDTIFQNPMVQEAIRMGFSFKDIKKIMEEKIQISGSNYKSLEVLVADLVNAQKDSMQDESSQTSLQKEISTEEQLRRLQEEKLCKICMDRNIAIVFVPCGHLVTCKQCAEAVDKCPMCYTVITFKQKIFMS

[19] = tested on: XIP peptide (Xip251-270) binding; assay: XIP fragment 251-270 binding compounds – biochemical, small-molecule microarray, fluorescence 635/667 nm, 0.1 µg/mL protein, primary screen (AID 1182); conditions: fluorescent protein binding, 635 nm, higher = more signal, called active from +8 up or from −8 down
[20] = tested on: XIP peptide (Xip251-270); assay: compounds binding XIP fragment 251-270 – biochemical, small-molecule microarray, fluorescence 635/667 nm, 0.5 µg/mL protein, primary screen (AID 1183); conditions: fluorescence 635 nm, higher = more signal

SMILES	z-score [1]	z-score [2]	z-score [3]	z-score [4]	z-score [5]	z-score [6]	z-score [7]	z-score [8]	z-score [9]	z-score [10]	z-score [11]	z-score [12]	composite z-score [13]	z-score [14]	z-score [15]	z-score [16]	z-score [17]	composite z-score [18]	composite z-score [19]	composite z-score [20]
O=C1c2ccccc2C(=O)c2cc([C@H]3Oc4ccccc4S(=O)(=O)N4CCC[C@@H]34)ccc21	1.07	0.158	-2.6	0.558	2.04	0.282 (inactive)	0.103	-0.752	0.623 (inactive)	1.62	-2.8 (inactive)	0.566 (inactive)	0.342 (inactive)	-1.5 (inactive)	2.89 (inactive)	1.21 (inactive)	0.476	0.0374	-1.15 (inactive)	-1.82
CC(=O)OC(C/C=C\B1OC(C)(C)C(C)(C)O1)c1ccccc1 (stereo not given)	0.554	0.467	0.345	0.0422	2.03	2.31 (inactive)	-0.457	0.962	0.273 (inactive)	0.518	-2.1 (inactive)	1.14 (inactive)	0.339 (inactive)	-4.44 (inactive)	1.5 (inactive)	0.57 (inactive)	0.157	-0.0256	-0.65 (inactive)	-0.842
CO[C@H]1O[C@H](CO)[C@@H](OC(=O)CCc2ccccc2)[C@@H]2OC(=O)[C@H](Cc3ccccc3)C/C=C/C[C@@H](Cc3ccccc3)C(=O)O[C@@H]12	0.234	0.62	-0.0096	0.212	0.443	0.886 (inactive)	0.12	0.119	1.43 (inactive)	1.02	-2.53 (inactive)	0.832 (inactive)	-15.6 (active)	-0.103 (inactive)	1.19 (inactive)	0.754 (inactive)	0.884	-0.039	1.2 (inactive)	-0.0342
O=C(NC1CC1)[C@@H]1c2ccccc2C(=O)N(Cc2ccccc2C(F)(F)F)[C@H]1c1ccc(CO)cc1	1.59	0.0356	-0.124	0.702	1.26	0.387 (inactive)	-0.0417	0.65	1.99 (inactive)	0.187	-0.844 (inactive)	1.55 (inactive)	0.209 (inactive)	-0.615 (inactive)	0.487 (inactive)	-0.152 (inactive)	1.98	-0.0848	0.62 (inactive)	0.618
C=CCNC(=O)[C@@H]1[C@H]2C(=O)O[C@H](c3ccccc3)[C@H](c3ccccc3)N2[C@H](c2ccc(O)cc2)[C@@]12C(=O)N(C(=O)OCCOC)c1ccc(C#Cc3ccc(OC)cc3)cc12	1.24	0.216	-1.58	-2.52	-0.914	3.45 (inactive)	-0.351	0.0591	0.834 (inactive)	-0.35	-0.468 (inactive)	0.699 (inactive)	0.21 (inactive)	0.964 (inactive)	0.236 (inactive)	0.83 (inactive)	0.804	0.14	0.688 (inactive)	0.656
COCCOC(=O)N1C(=O)[C@@]2(c3cc(C#CCNC(N)=O)ccc31)[C@H](C(=O)NC[C@H](O)c1ccccc1)[C@H]1C(=O)O[C@H](c3ccccc3)[C@H](c3ccccc3)N1[C@@H]2c1ccc(O)cc1	0.539	0.315	-0.825	0.987	-0.549	0.962 (inactive)	0.161	-0.29	0.0618 (inactive)	0.141	-0.331 (inactive)	0.751 (inactive)	-0.263 (inactive)	0.436 (inactive)	-0.17 (inactive)	0.316 (inactive)	1.46	0.166	1.29 (inactive)	0.178
C=C[C@H](OC)[C@@H](OC(=O)Nc1ccc(OC)cc1)c1ccc(OC)c(O)c1	0.922	-0.737	0.478	0.294	-0.638	1.02 (inactive)	0.756	0.206	0.304 (inactive)	0.895	-1.01 (inactive)	1.12 (inactive)	0.465 (inactive)	0.0923 (inactive)	1.89 (inactive)	1.29 (inactive)	1.15	0.0073	1.11 (inactive)	-1.18
COc1ccc([Si](C)(C)[C@H]2[C@H](CC(=O)N(CCO)Cc3ccccc3)O[C@@]3(C(=O)N(Cc4ccc(N5CCC5=O)cc4)c4ccccc43)[C@@H]2C)cc1	0.816	-0.861	-1.22	-3.56	0.197	1.44 (inactive)	-0.995	0.233	-1.1 (inactive)	0.0408	-0.344 (inactive)	-1.3 (inactive)	-0.983 (inactive)	1.73 (inactive)	1.61 (inactive)	1.46 (inactive)	-1.97	-0.0948	2.44 (inactive)	0.365
